The campaign covered roughly 48,000 compounds. About 13,000 (27%) showed an effect of 50% or more. The list shows a part of the results.
test system: Wolbachia pipientis; assay: Anti-Wolbachia Cell-Based Screen; type: functional; parameters: scale not given: in the data most compounds retested in dose-response had high values; conditions: 5 µM

| SMILES | Percent Effect |
| --- | --- |
| O=C(c1ccc[nH]1)N1C[C@H](OCc2cccnc2)[C@H]2COC[C@H]21 | -9.205% |
| CC(=O)N1CCc2c(nc(N(C)C)nc2NCc2cccs2)C1 | 5.703% |
| CN(C)C1CCN(Cc2cnc(S(C)(=O)=O)n2CC2CCCCC2)C1 (configuration not stated) | -18.29% |
| O=C(NCc1cccnc1)C1CC(=O)N(CC2CC2)C1 (configuration not stated) | 7.078% |
| COc1ccc2cc(C(=O)N3CCCCC3CC(N)=O)[nH]c2c1 (configuration not stated) | -6.391% |
| NC(=O)CCn1cc(CNCCCc2csc(N)n2)c2ccccc21 | 2.752% |
| CC(C)Cc1cc(C(=O)NC(C)(C)c2nnc(N)s2)n(C)n1 | -11.71% |
| COC(CNC(=O)c1cc(C)on1)c1ccccc1C (configuration not stated) | 2.502% |
| O=C1CCCN1Cc1ncn2c1CN(C(=O)C1CC=CC1)CCC2 | 99.96% |
| CCCOCC(=O)NS(=O)(=O)c1ccc2c(c1)OCCCO2 | -2.018% |
| COc1ccc(OCC(=O)n2nc(C)c(C)c2C)cc1 | 7.668% |
| O=c1c2cccc(C(F)(F)F)c2ncn1C1CCNC1 (configuration not stated) | -5.057% |
| O=C(CN1CCCC1Cn1cncn1)NC(C1CC1)C1CC1 (configuration not stated) | -5.289% |
| COc1ccccc1CN1C[C@@H](F)[C@@H](OCc2nc3ccccc3[nH]2)C1 | 0.7932% |
| CCOC1CC2(CCN(Cc3cccn3C)CC2)C1.O=C(O)C(F)(F)F | 0.1287% |
| Cc1ccc(C(=O)N2CCN(C)C3(CCC(=O)N(C)CC3)C2)c(F)c1 (configuration not stated) | 104.4% |
| CCN1CCN(C)C(=O)C12CCN(Cc1cccc(C)c1)CC2.O=C(O)C(F)(F)F | -18% |
| Cc1nn(C)c(C)c1CCC(=O)N1CCCOC(Cn2cccn2)C1 (configuration not stated) | -1.849% |
| CC(=O)N1C[C@H](c2cc(O)nc(C)n2)[C@@H](c2ccccc2F)C1 | 117% |
| COCC1CC2(CCN(C(=O)c3cccc(C)c3)CC2)CO1 (configuration not stated) | -11.23% |
| CCN1CCn2nc(CCC(=O)N3CCCC3)cc2C1 | 0.2115% |

| SMILES | Percent Effect |
| --- | --- |
| O=C(c1cc(C2CCCCN2CCO)n[nH]1)N1CCOCC1.O=CO (configuration not stated) | 127.4% |
| CCOCC(=O)N1CCC(c2nccn2CC2CC2)CC1 | 4.34% |
| CC(C)c1nc(O)c2nnn(C[C@@H]3CCCN(Cc4ccsc4)C3)c2n1 | 123.6% |
| Cc1cc(C)n(Cc2cc(C(=O)N3CCCC3c3nccs3)n[nH]2)n1 (configuration not stated) | 147.1% |
| COc1ccc(-c2cn3c(n2)CO[C@@H](CNCc2ccccn2)C3)cc1 | -5.771% |
| N#Cc1ccccc1C(=O)N1C[C@H]2CC[C@@H]1CN(Cc1ccccc1)C2 | 1.705% |
| Cc1nc(C)n(CCCNc2ncnc3onc(C)c23)n1 | 1.931% |
| Cc1nccc(-c2ccccc2)c1C(=O)N1CCC2(CC(=O)NC2=O)C1 (configuration not stated) | -6.27% |
| COC1COC2(CCN(C(=O)c3ccccc3F)CC2)C1 (configuration not stated) | 91.89% |
| CC(C)Cc1noc(CN(C)C(=O)CCNC(=O)c2ccccc2F)n1 | -3.806% |
| CCOc1ccccc1-c1noc(CN2CCOC(CN(C)C)C2)n1 (configuration not stated) | 7.76% |
| Cc1cc(C(=O)NCCN2CCN(S(C)(=O)=O)CC2)no1.Cl | 11.14% |
| O=S(=O)(C1CC1)N1CCn2c(Cn3cncn3)cnc2C1 | 13.19% |
| CN(C)CC(=O)N1CCC2(CC1)COC(COc1ccccn1)C2.O=C(O)C(F)(F)F.O=C(O)C(F)(F)F (configuration not stated) | 11.11% |
| Cc1cccc(COc2ccccc2C(=O)N2CCC(C(N)=O)CC2)c1 | 0.1214% |
| CN1CC2(CCCCN2C(=O)c2ccsc2)CC1=O (configuration not stated) | 106.9% |
| OCCn1nccc1C1CCN(CCCOc2ccc(F)cc2)CC1 | -1.646% |
| COC(=O)CN(Cc1ccccc1C)C(=O)CCCNC(=O)C1CC1 | -13.3% |
| O=C(O)C(c1ccc2c(c1)OCCO2)N1CCSCC1 (configuration not stated) | 3.219% |
| CCCc1cc(C(=O)N(Cc2cccnc2)Cc2cccnc2)[nH]n1 | -21.08% |
| COc1cc(NC2CCCN(c3ncccc3C#N)C2)cc(OC)c1 (configuration not stated) | 118.7% |

| SMILES | Percent Effect |
| --- | --- |
| O=C1N(Cc2ccccn2)C[C@H]2CN(S(=O)(=O)c3ccccc3)CCN12 | -3.737% |
| CC(C)COC(=O)N1CC(=O)N(Cc2ccco2)CC(O)C1 (configuration not stated) | 111.6% |
| CC(C)NC(=O)c1nc(Cn2c(C(F)(F)F)nc3ccccc32)no1 | 97.59% |
| Cc1cc(C)nc(NC(=O)C(C)Oc2ccc3c(c2)OCO3)n1 (configuration not stated) | 15.82% |
| Fc1cccc(-c2nnn3c2COC(CNCc2ccsc2)C3)c1.O=C(O)C(F)(F)F (configuration not stated) | -5.927% |
| Cc1ccc(NC2CCN(C(=O)c3ccco3)CC2)nn1 | 66.81% |
| COc1ccc(Cc2ncc3c(n2)CN(C(=O)CN(C)C)C3)cc1 | -15.7% |
| CC(C)NC(=O)C[C@H]1[C@H]2CN(C(=O)Cc3ccccn3)C[C@@H]12.O=C(O)C(F)(F)F | 0.3737% |
| O=C1CC2(CCN(C(=O)c3ccccc3)C2)Nc2ccccc2N1 (configuration not stated) | 106.1% |
| COc1cc(N2CCC(c3nccn3Cc3ccccc3)CC2)ncn1 | -9.757% |
| O=C(CC(F)(F)F)NC(c1ccc(Cl)cc1)c1ncon1 (configuration not stated) | 11.91% |
| CC(NC(=O)c1sccc1C1CC1)c1ccc2c(c1)CC(=O)N2 (configuration not stated) | -4.532% |
| O=C(O)C(F)(F)F.O=C(O)C(F)(F)F.O[C@H]1CCN(CC2CC2)[C@H]1Cc1ccncc1 | 1.351% |
| CCC1=N[C@@]2(CC[C@@H]3CN(Cc4ccc(F)cc4)C[C@@H]32)C(=O)N1C.O=C(O)C(F)(F)F | 103.7% |
| CCc1ccccc1CNC(=O)CNC(=O)C(C)(C)C | -5.244% |
| CCn1ncnc1CN1CCc2[nH]cnc2C1CCc1ccccc1 (configuration not stated) | 5.135% |
| COCC1CN(C(=O)N2CCCC2)Cc2cnn(CC3CCCC3)c21 (configuration not stated) | 9.026% |
| CCCN1CCC(CC(=O)N[C@H](C(=O)O)c2cccc(F)c2F)CC1 | -4.75% |
| CN1C(=O)CCCC12CCCN(C(=O)c1ccoc1)C2 (configuration not stated) | 102.5% |
| O=C(Cn1cccnc1=O)NC(Cc1ccsc1)c1nccs1 (configuration not stated) | 149.8% |
